HCMV inh: inhibitors of human cytomegalovirus. HFF cells, HCMV-luciferase reporter, 72 h; stronger effect = lower value. activity change, negative = inhibition, % at 57.5 µM. 4.5% of 410,000 active. AID 1259415; in the data active = activity change below about -60%; inconclusive = no clear call, values can overlap the other calls; inactive = above about -39%
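Screen run at 2 compound doses on HFFs infected with reporter HCMV, MOI 1 PFU/cell. Luciferase activity from cell lysates at 72 h post infection gave inhibition relative to buffer-only and Salinomycin wells.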
FMDV antiviral: foot and mouth disease virus antiviral activity | 1.2% of 410,000 active | Potency, µM (top dose mostly 57.9 µM), without a hit: at the top dose activity change, negative = inhibition, actives largely listed as inhibitors | FMDV antiviral cell-based qHTS; calls by dose curve; tested in HEK293T cells; note: read-out not given here; potency is the fitted concentration of half-maximal effect; nearly all actives have a fitted effect of over 45% in size
VACV mCherry inh: inhibitors of vaccinia virus infection (mCherry reporter signal) | Vaccinia virus mCherry reporter infection, fluorescence | Potency, µM (titrated, usually from 36.5 µM), without a hit: at the top dose activity change, negative = inhibition, actives largely listed as inhibitors | 0.63% of 310,000 active; calls by dose curve; tested in A549 cells; note: potency is the fitted concentration of half-maximal effect; nearly all actives have a fitted effect of over 35% in size
HCV inh: inhibitors of hepatitis C virus infection; Huh7.5.1 HCVcc-Cre infection, luciferase reporter, 44 h; Potency, µM (highest dose often 41.8 µM), for the others: top-dose activity change, negative = inhibition, hits mostly inhibitors; 3.4% of 340,000 active; active = well fitted inhibition curve with a large enough effect; inconclusive = small, poorly fitted or top-dose-only effect, or another doubt; inactive = no such curve, though single readings can be large or run the other way; note: potency is the fitted concentration of half-maximal effect
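Whole-lifecycle infectious HCVcc-Cre system; cells 1,000/well, compound then virus (~0.5 moi) added 4 h after plating, 44 h culture. Luciferase read 15 sec following 15 min substrate incubation, room temp.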
Vaccinia Venus: inhibitors of vaccinia virus (Venus reporter); AID 720580; Vaccinia virus Venus reporter expression, fluorescence; Potency, µM (highest dose often 36.5 µM), without a hit: top-dose activity change, negative = inhibition, most hits filed as inhibitors; 0.46% of 330,000 active; calls by dose curve; tested in A549 cells; note: potency is the fitted concentration of half-maximal effect; nearly all actives have a fitted effect of over 30% in size
* hit, by the source's call; ! = not active in a repeat. An excerpt weighted towards active compounds, which were near 7.3% of everything screened. % is set by controls: 0 for no effect and ±100 for the full control effect.

How did CC(=O)Nc1cc(-c2cccc(C(=O)NCCO)c2)cn2c(-c3cccc(C(F)(F)F)c3)cnc12 do in these assays?
HCMV inh: -23.6; FMDV antiviral: -19.5%; VACV mCherry inh: inconclusive; Vaccinia Venus: inconclusive

Results for NC(=S)NN=C(Cc1ccccc1)Cc1ccccc1 ?
HCMV inh: -70.2*; FMDV antiviral: inconclusive; VACV mCherry inh: inconclusive; HCV inh: inconclusive; Vaccinia Venus: inconclusive

What do the screens show for `CCOC(=O)C1(Cc2ccccc2)CCN(Cc2cccn2-c2cccnc2)CC1`?
HCMV inh: -14.5; FMDV antiviral: inconclusive; HCV inh: 13.0%

How did Cn1cc(C(=O)N2CCCC(Nc3ccc(F)cc3)C2)c2ccccc21 (stereo not drawn) do in these assays?
HCMV inh: -2.5; FMDV antiviral: -13.0%; HCV inh: -19.7%

Results for CCCCCCn1c(N2CCCC2)nc2c1c(=O)n(C)c(=O)n2C ?
HCMV inh: -22.2; FMDV antiviral: 28.2µM*; VACV mCherry inh: -1.3%; HCV inh: inconclusive; Vaccinia Venus: -25.7%

What do the screens show for `OC(CON=C1c2ccccc2-c2ccccc21)CN1CCNCC1` (stereo not drawn)?
HCMV inh: -28.5; FMDV antiviral: -20.7%; VACV mCherry inh: inconclusive; HCV inh: 2.51µM*; Vaccinia Venus: inconclusive

What do the screens show for `CS(=O)(=O)c1ncc(Cl)c(C(=O)N(Cc2ccc(Cl)cc2)Cc2ccco2)n1`?
HCMV inh: -107.1*; FMDV antiviral: inconclusive; VACV mCherry inh: inconclusive; Vaccinia Venus: 15.8µM*

Results for Fc1ccccc1Cn1c2[n+](c3ccc(C(F)(F)F)cc31)CCCCC2 ?
HCMV inh: -67.6*; FMDV antiviral: -17.6%; VACV mCherry inh: inactive; HCV inh: -15.1%; Vaccinia Venus: -17.2%

What do the screens show for `COc1ccc(-c2c(C#CC(C)(C)O)c3ccccc3n2C)cc1`?
HCMV inh: 24.2; FMDV antiviral: -16.0%; VACV mCherry inh: -2.2%; HCV inh: inconclusive; Vaccinia Venus: -19.3%

Results for O=C(N/N=C/c1ccc2c(c1)OCO2)c1ccc(NC(=O)c2ccc(F)cc2)cc1 ?
HCMV inh: -86.3*; FMDV antiviral: 2.5%; VACV mCherry inh: inconclusive; HCV inh: -20.7%; Vaccinia Venus: -9.4%

How did O=C(CSc1nnc(NC(=O)c2ccccc2)s1)NCC1CCCO1 (stereo not drawn) do in these assays?
HCMV inh: 33.2; FMDV antiviral: -15.8%; VACV mCherry inh: -9.5%; HCV inh: 4.1%; Vaccinia Venus: -10.1%

Results for Cc1ccc(-c2ccc(C(=O)NCc3ccccc3)o2)c2ccccc12 ?
HCMV inh: -6.3; FMDV antiviral: -1.0%; VACV mCherry inh: -6.1%; HCV inh: inconclusive; Vaccinia Venus: -17.0%

What do the screens show for `COc1ccc2c(c1OC)C(=O)OC2Nc1nc(-c2ccc(-c3ccccc3)cc2)cs1` (stereo not drawn)?
HCMV inh: 42.2; FMDV antiviral: inconclusive; VACV mCherry inh: inconclusive; HCV inh: 8.91µM*; Vaccinia Venus: inconclusive

Results for CCSc1ccc([C@@H]2[C@@H]3C(=O)N(CC)C(=O)[C@@H]3[C@]3(C(=O)OC)CCCCN23)cc1 ?
HCMV inh: -26.5; FMDV antiviral: -25.2%; VACV mCherry inh: -14.4%; HCV inh: 0.708µM*; Vaccinia Venus: -23.3%

How did CC1(C)CCC2(C(=O)O)CC[C@]3(C)C(=CCC4[C@]5(C)CCC(O)C(C)(C)C5C(O)C[C@]43C)C2C1 (stereo partly drawn) do in these assays?
FMDV antiviral: -9.1%; VACV mCherry inh: -12.6%; Vaccinia Venus: 5.1%

How did Nc1ncc(-c2nnnn2-c2ccc(Cl)cc2)c(-c2ccc(Cl)cc2)n1 do in these assays?
HCMV inh: -31.0; FMDV antiviral: -12.4%; VACV mCherry inh: inconclusive; HCV inh: inconclusive; Vaccinia Venus: inconclusive

Results for CCOC(=O)C1=C(COC(=O)CNC(=O)c2ccc(Cl)cc2Cl)NC(=O)NC1C (stereo not drawn) ?
HCMV inh: 9.4; FMDV antiviral: 14.1%; VACV mCherry inh: -14.3%; HCV inh: inconclusive; Vaccinia Venus: -3.0%

Results for CCC(C(=O)NCC1CCCO1)N(Cc1ccc(F)cc1)C(=O)CNS(=O)(=O)c1ccccc1 (stereo not drawn) ?
HCMV inh: -70.6*; FMDV antiviral: 23.1%; VACV mCherry inh: -18.6%; HCV inh: 7.1%; Vaccinia Venus: -6.9%

How did CCc1ccc(NC(=O)CSC2=Nc3ccccc3C3=NC(CC(=O)NCc4ccc5c(c4)OCO5)C(=O)N23)cc1 (stereo not drawn) do in these assays?
HCMV inh: 50.6; FMDV antiviral: 27.2%; VACV mCherry inh: -10.5%; Vaccinia Venus: 3.0%

Results for COc1ccc(C(=O)Nc2nnc(SCc3cc(=O)c4cc(C)cc(C)c4[nH]3)s2)cc1 ?
HCMV inh: 19.8; FMDV antiviral: 12.4%; VACV mCherry inh: -6.4%; Vaccinia Venus: -12.7%

Results for O=C(C[n+]1ccccc1Cl)c1ccc(O)c(O)c1 ?
VACV mCherry inh: 40.8%; Vaccinia Venus: -5.3%

Results for COCCOC1CCN(C(=O)c2cc(COc3ccc(-n4cncn4)cc3)on2)CC1 ?
HCMV inh: 25.1; FMDV antiviral: -22.8%; VACV mCherry inh: -12.6%; HCV inh: -0.2%; Vaccinia Venus: -0.8%

How did CCOc1cc(/C=N/NC(N)=O)cc(Br)c1OCC(=O)Nc1ccccc1C do in these assays?
HCMV inh: -21.5; FMDV antiviral: -17.8%; VACV mCherry inh: -21.6%; HCV inh: inconclusive; Vaccinia Venus: -10.0%

What do the screens show for `O=C(Nc1ccc(S(=O)(=O)N2CCOCC2)cc1)c1ccc([N+](=O)[O-])o1`?
HCMV inh: -98.5*; FMDV antiviral: -14.4%; VACV mCherry inh: inconclusive; HCV inh: -22.3%; Vaccinia Venus: 17.8µM*

What do the screens show for `C=C1[C@@H](O)CN(Cc2ccc(OC)cc2)S1(=O)=O`?
VACV mCherry inh: inconclusive; Vaccinia Venus: 28.2µM*

Results for CCc1nn(CC(=O)NCCCN2CCOCC2)c(=O)c2cc3cc(F)ccc3n12 ?
HCMV inh: active; FMDV antiviral: 3.8%; VACV mCherry inh: -7.4%; HCV inh: -32.4%; Vaccinia Venus: -8.1%

Results for COc1ccccc1Nc1ncc(C(=O)N2CCN(Cc3ccc(OC)c(OC)c3OC)CC2)c2ccccc12 ?
HCMV inh: 9.9; FMDV antiviral: -11.8%; VACV mCherry inh: -14.6%; HCV inh: 12.6µM*; Vaccinia Venus: -19.4%

How did COc1ccccc1C(=O)COC(=O)CNS(=O)(=O)c1ccc(C)c(C)c1 do in these assays?
HCMV inh: -13.7; FMDV antiviral: -1.4%; VACV mCherry inh: -0.1%; HCV inh: 32.6%; Vaccinia Venus: -6.4%

How did Cc1cccc(C)c1NC(=O)C(c1ccccc1)N(C)CCc1ccccc1 (stereo not drawn) do in these assays?
HCMV inh: -1.0; FMDV antiviral: -18.2%; VACV mCherry inh: inactive; Vaccinia Venus: 2.2%

Results for O=C(Nc1cccc(O)c1)c1noc2c1CCCCC2 ?
HCMV inh: -60.6*; VACV mCherry inh: -15.1%; HCV inh: -18.0%; Vaccinia Venus: -10.2%

How did CN1CCN(c2cc(-c3cc(O)c4ncccc4c3)ccn2)CC1 do in these assays?
HCMV inh: -89.2*; FMDV antiviral: -26.8%

Results for O=C(Nc1ccc(S(=O)(=O)N2CCOCC2)cc1)c1ccc([N+](=O)[O-])s1 ?
HCMV inh: 6.1; FMDV antiviral: -13.2%; VACV mCherry inh: inconclusive; HCV inh: 8.91µM*; Vaccinia Venus: 1.4%

What do the screens show for `O=C(Nc1ccc(Oc2ccccc2)cc1)c1ccc(F)c(S(=O)(=O)N2CCN(c3cccc(Cl)c3)CC2)c1`?
HCMV inh: -70.3*; FMDV antiviral: inconclusive; VACV mCherry inh: inconclusive; Vaccinia Venus: -34.5%

Results for CCC(C)CN1C(=O)CN(S(C)(=O)=O)CC1(C)C(=O)NCc1ccccc1 (stereo not drawn) ?
HCMV inh: 35.8; FMDV antiviral: -16.2%; VACV mCherry inh: inconclusive; Vaccinia Venus: -3.5%

High-throughput results: PubChem, National Center for Advancing Translational Sciences (NCATS)
